The campaign covered roughly 85,000 compounds. About 440 (0.52%) showed an effect of 50% or more. The list comes from a sample in which strong results are over-represented; it also holds similar structures and randomly drawn compounds.
Test: In vitro enzyme assay to detect hydrolysis of chlorophenol red-beta-D-[…] directly proportional to the number of Toxoplasma stably expressing beta-galactosidase
Type: functional, organism-based, Toxoplasma gondii
Design: scale not given: in the data most compounds retested in dose-response had high values

Row | Structure (SMILES) | Percent Effect (50 µM) | Percent Effect (10 µM)
1 | Cc1ccc(F)cc1C(=O)N[C@@H]1CCNC[C@H]1O | 19.16% | –
2 | CCc1nc(NCCCn2cccn2)c2c(n1)c(C)nn2CC | – | 14.75%
3 | CN(CCC#N)C(CCO)c1ccccc1 (stereo not drawn) | 25.8% | –
4 | CC(C)n1cc(S(=O)(=O)N2CCCCC2)cn1 | – | 1.913%
5 | NCC(=O)Nc1ccccc1 | 0.1294% | –
6 | O=C(c1ccco1)N1CCC(N2CCCC2)CC1 | -19.12% | –
7 | OC1(CNCCc2csc(-c3ccncc3)n2)CCCNC1 (stereo not drawn) | – | -15.25%
8 | O=C(O)C1CCCN1c1nc(-c2ccc(Cl)cc2)cc(C(F)(F)F)n1 (stereo not drawn) | – | 8.669%
9 | C=C(C)CNC(C(=O)N1CCOCC1)C(C)C (stereo not drawn) | -2.491% | –
10 | NC1CCN(c2ccc(C(F)(F)F)cn2)CC1 | 7.702% | –
11 | COC(=O)Cc1cccc(NC(=O)CC2CC2)n1 | 2.915% | –
12 | N#CCC(=O)Nc1ccccc1I | 0.5556% | –
13 | O=C(Nc1cccc(F)c1)C1CCCN1 (stereo not drawn) | 7.876% | –
14 | O=C1COc2ccc(NC(=O)c3ccccc3)cc2N1 | 3.882% | –
15 | OC[C@@H]1CCCN1Cc1ccc(F)c2cccnc12 | 78.15% | –
16 | CCN(CC)S(=O)(=O)c1cc2c3c(c1)c(C)cc(=O)n3CC2 | – | -2.001%
17 | Cl.NCCC(=O)Nc1ccc(-c2ccccc2)cc1 | – | 10.41%
18 | CN(C)C(=O)N1CC2(CCOCC2)c2cc(NS(=O)(=O)C3CC3)ccc21 | – | -3.564%
19 | CC1(c2ccccc2)CCCN(Cc2cncn2C2CCCC2)C1 (stereo not drawn) | – | 64.76%
20 | CC(C)(C)Nc1nc(-c2cccnc2)c(-c2ccnc(NCCO)n2)s1 | – | 85.15%
21 | Cc1cncc(C(=O)Nc2sc(C)cc2C(N)=O)c1 | 2.925% | –
22 | Cc1c[nH]nc1C1CCN(C(=O)C2CCCC2)C1 (stereo not drawn) | – | 6.331%
23 | CC(=O)Nc1ncc(S(=O)(=O)Nc2cccc(C)c2)s1 | – | 60.94%
24 | CSCc1ccc(C(=O)N2CC(CC(N)=O)C2)cc1 | -6.52% | –

Row | Structure (SMILES) | Percent Effect (50 µM) | Percent Effect (10 µM)
25 | COCC(=O)N1C[C@@H](OCc2cccnc2)[C@H]2OCCC[C@@H]21.O=C(O)C(F)(F)F | – | 1.724%
26 | C[C@@H]1CN(C(=O)c2cc(F)cc(C#N)c2)C[C@]1(C)O | 97.61% | –
27 | Oc1cc(C2CCCCN2Cc2cccs2)nc(-c2ccccn2)n1 (stereo not drawn) | – | 91.06%
28 | CN(C)S(=O)(=O)N1CCCC1c1ccsc1 (stereo not drawn) | 2.745% | –
29 | N#Cc1ccc(N2CCOC2=O)nc1 | 0.2325% | –
30 | O=C(NCc1c[nH]nn1)C1(Cc2ccccc2)CCC1 | -1.868% | –
31 | Cc1nnsc1CN(C)C(=O)c1ccccc1 | 22.64% | –
32 | COC(=O)c1ccc(NCC(=O)N2CCCCC2)cc1 | -5.615% | –
33 | CCn1nc(C)cc1C(=O)N1CCNC(=O)C1(C)C | 1.148% | –
34 | Cc1nc(N2CCN(C(=O)C3CC3)CC2)c2c(n1)c(C)nn2C | – | 0.4782%
35 | Cc1cc(CNC(=O)CCCN2CCCCC2)ccn1 | -5.389% | –
36 | CCCc1nc(NCCCn2cccn2)c2c(n1)c(C)nn2CC | – | 20.81%
37 | CCOc1ccc(NC(=O)[C@H](C)N(C)C)cc1CO | 1.908% | –
38 | COc1ccc(F)c(F)c1C(=O)N1CCC(CN)C1 (stereo not drawn) | -13.62% | –
39 | CCNc1nc(-c2cccnc2)c(-c2ccnc(NS(C)(=O)=O)n2)s1 | – | -26.67%
40 | Cc1n[nH]c(C)c1S(=O)(=O)N1CCC(N)CC1 | 2.469% | –
41 | Cc1nn(C)c2c(=O)n(C(C)C)c(NCCc3ccccc3)nc12 | – | 81.01%
42 | Cc1ccc(F)c(S(=O)(=O)N2C[C@H](C3CC3)[C@@H](N)C2)c1 | 7.08% | –
43 | CC1CCN(CC(N)=O)CC1 | -12.83% | –
44 | Nc1ccnn1-c1ccccn1 | -4.085% | –
45 | Cc1nc(N2CCN(C(=O)c3ccccc3)CC2)c2c(n1)c(C)nn2C | – | -7.412%
46 | CC(=O)Nc1ncc(S(=O)(=O)N2CCN(C3CCCCC3)CC2)s1 | – | -4.699%
47 | CN(Cc1cc2cc(F)ccc2[nH]1)c1cc(C2CCCNC2)ncn1 (stereo not drawn) | – | 38.81%
48 | COc1cccc(NC(=O)Nc2ccc3c(c2)CC(=O)N3)c1 | – | 14.2%

Row | Structure (SMILES) | Percent Effect (50 µM) | Percent Effect (10 µM)
49 | CCOc1ccc(Cl)cc1C(N)=O | -6.805% | –
50 | CN(CC(N)=O)Cc1cccc(C#N)c1 | -4.421% | –
51 | CCOc1ccc2ccccc2c1CNCC1CCS(=O)(=O)C1.Cl (stereo not drawn) | – | -7.781%
52 | CNC(=O)C1(N(C)CCc2ccccc2)Cc2ccccc2C1 | – | 52.85%
53 | CNC(=O)NC(=O)CCN1CCCCC1 | -8.963% | –
54 | c1cnc(-c2nn3c(CN4CCCCC4)nnc3s2)cn1 | – | 70.51%
55 | CCOc1ccc(S(=O)(=O)N(C)Cc2cnn(CC)c2)cc1 | – | 22.15%
56 | N#Cc1ccc(S(=O)(=O)N2CCCO2)c(Cl)c1 | 6.897% | –
57 | Cc1cncc(C(=O)N2CCCCC2c2nc[nH]n2)c1 (stereo not drawn) | – | 2.456%
58 | O=C(NCCCNCc1ccccc1)c1ccco1 | -4.419% | –
59 | Cc1noc(C)c1COC1CCNC1 (stereo not drawn) | 7.368% | –
60 | Cc1ccccc1CC(=O)NCC(F)(F)F | -13.95% | –
61 | CCNc1ncc2c(n1)CN(c1ccc(Cl)cc1)C2=O | – | 65.79%
62 | CSCCCNC(=O)Nc1ncnn1C | -6.612% | –
63 | NCC(c1ccccc1)N1CCc2sccc2C1 (stereo not drawn) | – | -0.2514%
64 | CNc1ncc2c(n1)CN(c1cccc(OC)c1)C2=O | – | 69.02%
65 | CN(C)S(=O)(=O)NC(c1ccccc1)c1ccccc1 | 10.19% | –
66 | Nc1nc2c(s1)Cc1ccccc1-2 | -5.547% | –
67 | COc1ccc(C)cc1-c1[nH]c2ccccc2c1C(=O)O | – | 55.01%
68 | Cc1ccc(C(=O)NC2CCN(C(C)C)CC2)o1 | -16.97% | –
69 | Cc1nc2ccccc2nc1NCc1cccc(OCC2CCCO2)c1 (stereo not drawn) | – | 17.15%
70 | OC1(Cc2ccccc2F)CCNCC1 | -5.436% | –
71 | Nc1ncc2c(n1)CN(C1CCCC1)C2=O | – | 17.83%
72 | NC(=O)C[C@@H](N)c1ccc(Cl)cc1 | 0.4297% | –

Row | Structure (SMILES) | Percent Effect (50 µM) | Percent Effect (10 µM)
73 | CCn1nc2c(cc1=O)CN(c1ncnc3ccsc13)CC2 | – | 76.59%
74 | Nc1nccc(N2CCC(c3cc(Cc4ccccc4)n[nH]3)CC2)n1 | – | 46.75%
75 | CC(=O)C1CN(C(=O)OC(C)(C)C)CCO1 (stereo not drawn) | -6.486% | –
76 | NCCN1CCC(C(N)=O)CC1 | 44.2% | –
77 | O=C1COc2ccc(S(=O)(=O)N3CCOCC3)c3c2N1CCC3 | – | -24.36%
78 | Cc1c(Cl)cccc1NC(=O)CSc1nnc[nH]1 | -6.056% | –
79 | CCOc1ccccc1CNCC1CCN(CC(C)O)CC1 (stereo not drawn) | – | -9.723%
80 | CN(Cc1noc(C2CC2)n1)C1CCN(Cc2ccc(F)c(F)c2)C1 (stereo not drawn) | – | 1.098%
81 | O=C(c1ccc(O)nc1)N1CCN(C(=O)c2ccc(F)c(F)c2)CC1 | – | 5.066%
82 | CC(=O)N1CCC(c2n[nH]cc2-c2ccnc(N)c2)C1 (stereo not drawn) | – | 20.34%
83 | Cn1nccc1C(N)=O | -25% | –
84 | CCNc1ncc2c(n1)CN(c1ccc(C)c(C)c1)C2=O | – | 51.11%
85 | CCCN(C)C(CO)c1ccc(OC)cc1 (stereo not drawn) | -2.385% | –
86 | Cc1csc(N2CCN(C(=O)c3ccc(C)s3)CC2)n1 | – | -15.38%
87 | Cc1cc(C(=O)Nc2cnn(CC(F)(F)F)c2)nc(N2CCOCC2)n1 | – | 69.43%
88 | CSc1ccc(CNC(=O)C(C)O)cc1 (stereo not drawn) | -1.798% | –
89 | CCn1nc(C)c2ncnc(NCCCn3ccnc3)c21 | – | 9.36%
90 | Cc1ccc(CN(CCCn2ccnc2)Cc2cc(F)ccc2F)s1.O=C(O)CC(O)(CC(=O)O)C(=O)O | – | 64.14%
91 | Cc1ccc(Oc2cc(F)ccc2O[C@@H]2CCC[C@@H](N)[C@H]2O)cc1 | – | 82.52%
92 | CCOCCCNC(=O)c1nnn(Cc2ccccc2)c1OC | – | 43.16%
93 | COCC(=O)Nc1c[nH]nc1C1CCCNC1 (stereo not drawn) | -10.17% | –
94 | O=C(c1cnn(-c2ccccc2)c1)N1CCCCC1 | -4.798% | –
95 | CNCC(C)CNC(=O)c1ccc(C(N)=O)nc1 (stereo not drawn) | -13.42% | –
96 | Cc1[nH]c2ccccc2c1-c1ccnc(NC[C@H](O)CO)n1 | – | 15.34%

Row | Structure (SMILES) | Percent Effect (50 µM) | Percent Effect (10 µM)
97 | CC1c2ncc(COc3cccnc3)n2CCN1C(=O)Cc1ccco1.O=C(O)C(F)(F)F (stereo not drawn) | – | -0.5977%
98 | Cc1csc(CN2CCC3(CC2)COC(COc2ccccn2)C3)n1 (stereo not drawn) | – | -8.461%
99 | CC(C)C(=O)Nc1cccc(CN)c1 | -3.402% | –
100 | COc1ccc(Cl)cc1CNCCSc1nnnn1C | -8.775% | –
101 | COc1ccc2cc(C(=O)N(C)C)c(C)nc2c1 | -8.962% | –
102 | O=C(CCNC(=O)c1ccoc1)NCc1ccccc1F | – | -6.438%
103 | CC(C)S(=O)(=O)N1CCN(C(=O)c2cnn(C)c2Cl)CC1 | – | 63.23%
104 | CCC(C)(NCc1cc(F)ccc1F)C(N)=O (stereo not drawn) | -22.31% | –
105 | O=C(Nc1ccncc1)N1CCN(CC2CC2)CC1 | 11.51% | –
106 | CCC(C)NC(=O)c1cnn(-c2ccccc2)c1 (stereo not drawn) | -7.328% | –
107 | Cc1nscc1C(=O)OCCC(=O)NC(C)C | -12.79% | –
108 | Cc1ccc(CN(CCCn2ccnc2)Cc2cnn(C)c2)s1.O=C(O)CC(O)(CC(=O)O)C(=O)O | – | -58.36%
109 | Cc1nn(C)c2c(=O)n(Cc3ccc(Cl)cc3)nnc12 | – | 71.45%
110 | Cn1nnc2c(N3CCCCC3)ncnc21 | -0.3233% | –
111 | Cn1ncc2c(NCc3ccccc3CO)ncnc21 | 2.537% | –
112 | O=C(COc1cccc(Cl)c1)N1CCOCC1c1ncon1 (stereo not drawn) | – | 37.28%
113 | Cc1csc(CCNC(=O)CSCC#N)n1 | -3.488% | –
114 | COc1ccc2c(c1)CCCC2N (stereo not drawn) | 9.435% | –
115 | O=C(NCCn1cnc(C2CCCC2)cc1=O)NCc1cccs1 | – | 56.76%
116 | CCS(=O)(=O)N1CCOCC2(CCN(c3ccccn3)C2)C1.O=C(O)C(F)(F)F (stereo not drawn) | – | -1.246%
117 | O=C(c1cc(C2CC2)n[nH]1)N1CCC2(CCCO2)CC1 | 64.63% | –
118 | O=S(=O)(NC1CCCC1)C1CCOCC1 | 42.45% | –

— ChEMBL document CHEMBL3988442, “University of Dundee, Small-Polar-MMV Screening Library” (2021)
